# MT1-MMP txn act: activates MT1-MMP transcription | HT1080 MT1-MMP promoter luciferase reporter, luminescence, overnight; active compounds read high | activation factor at 10 µM | 0.16% of 86,000 active | AID 750;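 active = activation factor of at least 2 for MT1-MMP transcription at 10 µM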
# hDAT+cocaine: human DAT dopamine uptake with cocaine, either direction; Q01959; LLC-PK1 hDAT cells, [14C]-dopamine uptake with cocaine IC80; actives deviate in either direction; B-score at 10 µM; 1.3% of 110,000 active; AID 449768;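 active = Z score or B-score, a plate-position-corrected score, falls beyond the plate's 99.7% confidence bounds, in either direction; inactive = both scores lie inside the 99.7% bounds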;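 also: scored against the spread of the other compound wells on the same plate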
# ERb SRC1 inh: ER-beta (human) coactivator binding inhibition; Q92731; TR-FRET ER-beta LBD / SRC1-Cy5 peptide binding; receptor agonist-loaded with 1 µM estradiol; inhibition, % at 25.6 µM; 1.3% of 86,000 active;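 active = compounds whose percent inhibition of the receptor-coactivator binding signal exceeds about 50% in the single-dose screen, limit read from the data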;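 also: 0% = receptor plus peptide wells without compound and 100% = peptide-only wells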
# ERa coact inh: blocks coactivator binding to human estrogen receptor alpha | inhibition, % at 25.6 µM | TR-FRET ER-alpha LBD / SRC-1 peptide, estradiol-bound | 1.7% of 86,000 active | P03372 | AID 629; in the data active = inhibition above about 50%;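 also: 0% = receptor plus peptide control and 100% = peptide only without receptor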
# Target sequence (P03372 whole entry, looked up, the tested form may be a part): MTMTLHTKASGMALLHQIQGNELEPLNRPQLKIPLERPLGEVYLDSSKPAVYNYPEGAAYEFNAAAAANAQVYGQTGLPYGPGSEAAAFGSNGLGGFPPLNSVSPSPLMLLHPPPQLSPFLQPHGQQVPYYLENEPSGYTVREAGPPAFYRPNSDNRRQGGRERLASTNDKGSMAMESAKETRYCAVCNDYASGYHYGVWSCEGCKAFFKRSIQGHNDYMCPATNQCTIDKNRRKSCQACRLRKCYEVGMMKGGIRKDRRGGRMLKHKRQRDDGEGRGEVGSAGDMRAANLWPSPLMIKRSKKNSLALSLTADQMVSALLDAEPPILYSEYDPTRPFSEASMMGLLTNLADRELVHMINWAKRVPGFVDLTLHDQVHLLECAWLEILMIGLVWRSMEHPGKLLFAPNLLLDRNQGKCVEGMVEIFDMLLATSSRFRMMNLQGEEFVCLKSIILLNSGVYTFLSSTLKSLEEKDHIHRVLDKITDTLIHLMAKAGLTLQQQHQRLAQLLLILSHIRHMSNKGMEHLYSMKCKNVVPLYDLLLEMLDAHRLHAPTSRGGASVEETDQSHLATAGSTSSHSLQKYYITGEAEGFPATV
# ERa SRC1 pot: enhances coactivator binding to human estrogen receptor alpha. TR-FRET ERalpha-LBD/SRC-Cy5 coactivator binding, 2 h; 100 = basal binding, no effect. coactivator binding (% of control), % at 25.6 µM. 1.3% of 86,000 active. AID 639; in the data active = activity above about 200%;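 also: binding measured in presence of low estradiol as agonist stimulus; 0% = peptide alone without receptor and 100% = receptor with peptide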
# * = called active by the depositor; x = not tested or not shown; ! = repeats disagree; [ ] = remark or other dose. Shown are actives, neighbours in structure and some others; about 3.8% of the full set was active somewhere.
SMILES,MT1-MMP txn act,hDAT+cocaine,ERb SRC1 inh,ERa coact inh,ERa SRC1 pot
Nc1nc(-n2cnnc2)nn1-c1ccccc1,1.1,-1.5,1,-9,97
O=C(Nc1ccncc1)C1c2ccccc2Oc2ccccc21,1,-1.6,9,98*[fluorescence artefact?],102
Cc1nc(NC(=O)c2ccccc2)sc1C1(C)CC(c2ccc(OC(F)(F)F)cc2)=NO1 (stereo not drawn),x,-0.31,x,x,x
CCCCC(CC)CNC(=O)C1C2C=CC(C2)C1C(=O)O (stereo not drawn),2.1*,-0.69,6,6,115
COc1ccc(C(=O)Cn2nnc(-c3cccs3)n2)cc1,1.7,-0.73,78*[fluorescence artefact?],1,93
COc1cc2cc(CN(C(=O)Nc3ccccc3)C3CCCC3)c(=O)[nH]c2cc1OC,1.1,3.3*,-6,-7,129
COc1ccccc1-n1cnc2cc(NCc3cccs3)ccc21,0.7,-2.5*,5,4,97
CCCCN1C(=O)C(=O)NC[C@@H]1CCCCN,x,0.085,x,x,x
CCOc1cccc(C(=O)Nc2cccc(-c3nnc(-c4ccc(C)cc4)o3)c2)c1,1,0.95,60*[fluorescence artefact?],68*[fluorescence artefact?],158
COc1ccc(-c2nn3c(-c4ccccc4)nnc3s2)cc1,1,0.31,-6,-2,203*[fluorescence artefact?]
COCCCn1c(Cc2csc(Nc3cccc(Cl)c3)n2)nnc1SCC(=O)OC,1.2,-1,61*[fluorescence artefact?],37,42
O=C(NCc1cccs1)c1cc(-c2cccs2)on1,1.6,1,-6,-5,114
CN1CCN(C(=O)C2=C[C@@H](C3CCCCC3)C[C@@H](OCCCCO)O2)CC1,x,0.0052,x,x,x
CC(=O)C1=C(O)C(=O)N(Cc2ccco2)C1c1ccccc1 (stereo not drawn),1,-0.083,0,4,99
C/C(CC(=O)Nc1ccccn1)=N\NC(=O)C(=O)Nc1ccccc1C,x,3.2*,x,x,x
O=C(O)c1ccc(C(=O)c2ccc3c(c2)C(=O)N(Cc2ccco2)C3=O)cc1,1,0.26,5,-5,94
CCc1cc(C(N)=S)ccn1,x,-0.12,x,x,x
COc1cc(C(=O)NCCOc2cc(C)cc(C)c2)c(Br)c(OC)c1OC,x,-0.18,x,x,x
O=C(CCCCCn1c(SCc2ccncc2)nc2ccccc2c1=O)NCc1ccco1,0.9,0.52,44,57*[fluorescence artefact?],108
CCOC(=O)c1c(N2C(=O)C3C4C=CC(O4)C3C2=O)sc2c1CCCC2 (stereo not drawn),x,x,0,0,83
NC(=O)Cc1c[nH]c2cccc(O)c12,1.1,-0.18,93*[fluorescence artefact?],73*[fluorescence artefact?],54
CNC1=C(Cl)C(=O)c2ccncc2C1=O,1.1,x,x,x,x
Cc1ccc(NC(=O)CN(C)c2ccc(S(=O)(=O)N3CCN(C)CC3)cn2)cc1,1.1,-0.089,5,-66,481*[fluorescence artefact?]
COc1cccc2cc(-c3cn4cccc(C)c4n3)c(=O)oc12,1.4,0.35,x,x,x
CC1=C(C(=O)OCc2ccccc2)C(c2ccccc2OS(=O)(=O)c2ccc([N+](=O)[O-])cc2)NC(=O)N1CCCC(=O)O (stereo not drawn),1.2,2.8*,x,x,x
SMILES,MT1-MMP txn act,hDAT+cocaine,ERb SRC1 inh,ERa coact inh,ERa SRC1 pot
O=C(c1ccc(Br)o1)N1CCN(c2ccccc2F)CC1,1,-1.6,-4,-14,106
Cc1onc(-c2ccccc2)c1C(=O)Nc1cccc2nsnc12,1.1,-0.86,22,36,266*
COc1ccccc1-c1nnc(SCC(=O)c2ccc(C3CCCCC3)cc2)n1Cc1ccco1,1.2,0.41,-4,-2,84
COc1cc2cc(C(c3nnnn3C3CCCC3)N3CCc4ccccc43)c(=O)[nH]c2cc1OC (stereo not drawn),1,x,33,50*,216*[fluorescence artefact?]
N#Cc1cc2c(nc1SCC(=O)Nc1sc3c(c1C#N)CCC3)CCC2,1.3,-0.32,13,-4,113
O=C(Nc1nc(-c2ccccn2)cs1)c1ccc(Br)s1,1.2,1.2,-11,-12,473*
Cc1sc(NC(=O)c2ccc(Cl)s2)c(C(N)=O)c1C,2.2*,-0.035,23,30,117
COC(=O)[C@@]1(Cc2ccc(F)cc2)[C@H]2c3cc(C(=O)N(C)C)n(Cc4cccc5ccccc45)c3C[C@H]2CN1C(=O)c1ccccc1,1.2,x,x,x,x
COC(=O)[C@@H]1C[C@@H]2CC[C@@H](O)C[C@@H]2N1Cc1ccc(N2CCOCC2)cc1,1,x,x,x,x
O=C(CCCn1c(=S)[nH]c2cc3c(cc2c1=O)OCO3)N1CCc2ccccc2C1,1.2,-0.32,51*,20,125
Cc1cccc2cc(C#N)c(SCC(=O)Nc3ccccc3N3CCOCC3)nc12,1.2,-0.02,13,20,295*[fluorescence artefact?]
C#Cc1ccc([C@@H]2C=C(C(=O)N3CCOCC3)O[C@H](OCC)[C@H]2CCCO)cc1,x,-0.27,x,x,x
O=C(Cc1cccs1)Nc1nnc(CCc2ccccc2)s1,1.2,-0.45,19,16,103
COc1cc(/C=C2/C(=N)N3C=CSC3=NC2=O)ccc1OCCCOc1c(C)cccc1C,1,0.59,43,90*[fluorescence artefact?],120
COc1ccc(-c2noc(CCC(=O)Nc3cccc(C)c3)n2)cc1,1,0.33,-8,-13,108
O=C(CSc1nnc(-c2ccccc2NC(=O)c2ccccc2)o1)OC1CCCCC1,1.3,0.13,5,0,156
Cc1onc(-c2c(Cl)cccc2Cl)c1C(=O)NCc1ccco1,1.3,-0.59,-9,-3,117
Cc1cccc(/C=N/NC(=O)C(C)Nc2cccc3ccccc23)n1 (stereo not drawn),1.4,2.5*,6,1,93
COC(=O)C1=C(C)N=C2SC(C#N)=C(N)N2C1c1ccc(OCc2ccccc2)cc1 (stereo not drawn),x,-0.18,x,x,x
CCN1CCc2c(sc(N)c2C#N)C1,1.1,-0.66,77*[fluorescence artefact?],65*[fluorescence artefact?],26
CC1(C)OCC(CSC2=C(SCC3COC(C)(C)O3)C(=O)c3ncccc3C2=O)O1 (stereo not drawn),1.2,x,x,x,x
CCOC(=O)c1cnc(SCC(=O)Nc2nnc(CC)s2)nc1N,1,0.05,1,-8,235*
O=C1c2ccccc2CN1CCNS(=O)(=O)c1ccc2ccccc2c1,1.2,0.41,-4,-12,99
O=C(COc1ccccc1)NC(NC(=S)Nc1ccccc1O)C(Cl)(Cl)Cl (stereo not drawn),x,-3.7*,x,x,x
CCCc1[nH]nc2c1C(c1ccccc1OCC)C(C#N)=C(N)O2 (stereo not drawn),0.9,0.53,3,4,85
O=C(Cc1cccs1)Nc1nnc(Cc2ccccc2)s1,1.2,0.18,91*,96*[fluorescence artefact?],36
Cn1c(Sc2ccc(Br)cc2)c(C=O)c2ccccc21,x,-0.7,x,x,x
COC(=O)c1ccc(C(/C=C/[C@@H](C)C(=O)NCCc2c[nH]c3ccccc23)NC(=O)OCc2ccccc2)cc1 (stereo partly drawn),1.1,x,x,x,x

# Compound activity as filed in PubChem BioAssay.
